A selection: hits, their analogues and other compounds. The true share with any hit is near 12%.
NS1 function inh = inhibitors of influenza NS1 protein function; Potency, µM (doses to about 46.1 µM), inactives show at the top dose activity, positive = more growth; 270,000 tested, 0.4% active; note: potency is the fitted concentration of half-maximal effect; actives are rising curves; nearly all actives have a fitted effect of over 50% in size
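Growth recovery, yeast-based: influenza A NS1 expressed in S. cerevisiae causes slow growth, and suppressors are detected by OD600. The parent strain without NS1 is used as positive control.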
Shiga toxin inh = Shiga toxin inhibition | Vero cells, Shiga toxin protein synthesis inhibition reporter | inhibition, % at 38.7 µM | 290,000 tested, 9.2% active; in the data active = inhibition mostly above about 28%, no sharp cut-off; inactive = mostly below about 43%; note: 0% is about no effect
SARS PLpro yeast = blocks SARS-CoV papain-like protease in a yeast assay; 330,000 tested, 0.19% active; S. cerevisiae expressing SARS-CoV PLpro, growth rescue; AID 485353; Potency, µM (top dose mostly 32.9 µM), for the others: at the top dose activity, positive = growth rescue, most hits filed as activators; note: potency is the fitted concentration of half-maximal effect; 0% is about no effect; nearly all actives have a fitted effect of over 55% in size
Cycloheximide cs = counter-screen for Shiga toxin inhibitors: cycloheximide protein synthesis inhibition; cell reporter, cycloheximide protein synthesis inhibition counterscreen; max response, %; 300,000 tested, 12% active; AID 2314; in the data active = max response mostly above about 13%, no sharp cut-off; inactive = mostly below about 14%; note: read at 38.3 µM for the half of the compounds with a filed dose; 0% is about no effect
An asterisk follows results filed as active; ? = inconclusive; . = not tested or not shown. Unless noted, calls come from the whole dose curve.

SMILES | NS1 function inh | Shiga toxin inh | SARS PLpro yeast | Cycloheximide cs
COCCNC(=O)CCCn1c(=O)c2cc(OC)c(OC)cc2n(CC(=O)c2ccc(Cl)cc2)c1=O | . | 7 | -5% | -8
CCN(CC)c1ccc(/C=N/NC(=O)Nc2ccccc2)cc1 | . | 71* | -14% | 35*
COc1cc(NC(=O)COc2ccc(Br)cc2)ccc1NC(=O)C(C)C | -2% | -2 | -2% | 8
O=C(Nc1ccccc1N1CCCC1)c1ccc([N+](=O)[O-])o1 | -14% | 41* | -6% | 36*
N/C(=N\OC(=O)c1ccc(F)cc1)c1ccccc1 | -64% | 150* | -15% | 59*
NC(=O)COC(=O)c1ccc(Cl)c(S(=O)(=O)N2CCN(c3ccc(F)cc3)CC2)c1 | 0% | 17 | -2% | -5
COc1ccc(O)c(C(=O)CC(=O)c2ccc(F)cc2)c1 | -243% | 51 | -24% | 20*
COc1ccc(OCCCCN(C)Cc2ccccc2)cc1 | -9% | . | -1% | -1
Cc1ccc(C(=O)CCNc2cccc(Br)c2)o1 | -30% | 32 | 0% | 16
Cc1nc(Nc2nc3ccccc3o2)nc2c1CCC2 | -15% | 49 | 2% | 30*
CNC(=S)NNC(=O)c1ccccc1Br | 6% | -10 | 17% | 0
COc1ccc(C2=NN(S(C)(=O)=O)C(c3cccs3)C2)cc1 (centres undefined) | -6% | 60* | -1% | 41*
N#C/C(=C\Nc1ccccn1)C(=O)c1ccco1 | 3% | . | . | .
C[C@H](CO)N1C[C@H](C)[C@@H](CN(C)C(=O)Nc2ccc3c(c2)OCO3)Oc2ccc(NS(=O)(=O)c3ccc(F)cc3)cc2C1=O | . | . | 5% | .
Cc1cc(NC(=O)c2ccc(C#N)cc2)on1 | 1% | 20 | -1% | 11*
O=C(Nc1ccc(S(=O)(=O)NCCc2ccccc2)cc1)c1ccc(Br)o1 | 0% | -6 | -1% | -1
Cn1cc(Br)c(C(=O)NNC(=O)Nc2ccccc2C(F)(F)F)n1 | 1% | 51 | -1% | 26*
O=C(NC1CCCCC1)c1cc(C2CC2)nn1-c1ccccc1 | . | . | -11% | .
COc1ccc(C2C3CCCCC3(O)CCN2C(=O)c2cccs2)cc1 (centres undefined) | 2% | -15 | -1% | 1
Cn1c(CSc2nc3ccccc3s2)nc2ccccc21 | -63% | 77* | -28% | 39*
Cc1nnc(SCC(=O)Nc2cc(C(F)(F)F)ccc2Cl)n1C | -1% | 10 | 4% | 0
CNC(=O)N(O)C1N(/N=C/c2cc(Br)ccc2O)C(=S)SC1(C)C (centres undefined) | -5% | 36 | -1% | 15*
COc1ccc(NC(=O)Nc2cc3oc4ccccc4c3cc2OC)cc1 | -1% | -18 | -16% | 10
O=C(O)c1cncc(C#Cc2ccccc2)c1 | -37% | -7 | 0% | 1
CCNC(=S)N/N=C/c1cccc(OCc2c(F)cccc2Cl)c1 | 12% | 33 | 6% | 18
SMILES | NS1 function inh | Shiga toxin inh | SARS PLpro yeast | Cycloheximide cs
O=C1OCCN1C(=O)[C@H]1[C@H](c2ccccc2)C(c2ccccc2)=NN1c1ccc(Br)cc1 | . | -7 | -9% | 7
Cc1noc(/C=C/c2ccco2)c1S(=O)(=O)N1CCC(C(=O)N2CCc3ccccc3C2)CC1 | 9% | 47* | -4% | 19*
O=C(O)CCc1ccc(-c2ccccc2)[nH]1 | -5% | . | . | .
CCc1ccc(C2=NN(S(C)(=O)=O)C(c3cccs3)C2)cc1 (centres undefined) | -4% | 88* | -17% | 65*
Cc1ccc(C(=O)Nc2ccccc2C(=O)NC(CC(=O)O)C(=O)O)cc1 (centres undefined) | -5% | 17 | 0% | 3
O=C(N/N=C\c1ccc(COc2ccc([N+](=O)[O-])cc2)o1)c1ccc(Cl)cc1 | 6% | 21 | -3% | -1
CCOC(=O)CSc1nc2cc(OC)ccc2cc1C#N | -9% | 116* | 0% | 22*
COC(=O)N/N=C\c1ccc(OC/C=C/c2ccccc2)cc1 | -18% | 14 | 10% | 15*
Nc1nc(SCc2ccc(Cl)c(Cl)c2)n[nH]1 | -38% | 54 | 0% | 8
O=C(O)c1ccc(/C=N/Nc2ccc(C(F)(F)F)cn2)cc1 | . | 84* | -2% | 35*
